Assay outcomes as filed in PubChem BioAssay.
AMA1-RON2 inh = qHTS for Inhibitors of AMA1-RON; Towards Development of Antimalarial Drug Lead: Primary Screen; Plasmodium falciparum AMA1 (3D7) - RON2 peptide interaction; AlphaScreen AMA1-biotinylated RON2 peptide binding; Potency, µM (doses to about 58.2 µM), hits mostly inhibitors; actives 0.2% (n = 360,000); AID 720542, 2013; further: nearly all actives have a fitted effect of over 45% in size
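AMA1 (3D7) with his tag at 25 nM final met compounds first, then biotinylated RON2 peptide at 25 nM; detection used donor plus acceptor beads, 10 µg/mL apiece, read by AlphaScreen after 30 min at room temperature.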
FMDV inh = High Throughput Screening for Foot and Mouth Disease Virus Antivirals. FMDV antiviral cell-based qHTS. Potency, µM (doses to about 57.9 µM), hits mostly inhibitors. actives 1.2% (n = 410,000). AID 1159524, 2015; calls by dose curve; tested in HEK293T cells; further: read-out not given here; nearly all actives have a fitted effect of over 45% in size
AmpC detergent = qHTS Inhibitors of AmpC Beta-Lactamase (assay with detergent); AmpC hydrolysis of nitrocefin, absorbance 480 nm, 0.01% Triton; P00811; Potency, µM (titrated, usually from 114 µM), actives largely listed as inhibitors; actives 0.041% (n = 370,000); further: nearly all actives have a fitted effect of over 25% in size
Target sequence (P00811 whole entry, looked up): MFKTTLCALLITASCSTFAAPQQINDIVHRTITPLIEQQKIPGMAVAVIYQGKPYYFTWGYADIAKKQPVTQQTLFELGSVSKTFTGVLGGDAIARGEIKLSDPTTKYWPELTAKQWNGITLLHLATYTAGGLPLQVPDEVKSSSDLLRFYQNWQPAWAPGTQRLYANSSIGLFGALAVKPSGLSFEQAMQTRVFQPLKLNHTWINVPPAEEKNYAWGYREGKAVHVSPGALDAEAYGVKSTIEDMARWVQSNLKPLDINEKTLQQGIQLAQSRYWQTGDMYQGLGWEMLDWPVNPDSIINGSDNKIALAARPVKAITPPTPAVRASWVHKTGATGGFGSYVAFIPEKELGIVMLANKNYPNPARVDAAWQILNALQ
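AmpC (5.3 nM in the dispensed reagent) in 20 mM phosphate pH 7.0 with 0.01% (detergent screen) or 0.0001% Triton X-100 was preincubated with compounds for 15 min at room temperature. Nitrocefin was then added from an 800 uM solution, and hydrolysis was followed at 480 nm.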
Sm TGR inh = qHTS Assay for the Inhibitors of Schistosoma Mansoni Peroxiredoxins | purified TGR, DTNB reduction, TNB absorbance 405 nm | Potency, µM (top dose mostly 114 µM), actives largely listed as inhibitors | actives 3% (n = 360,000) | AID 485364, 2010; further: nearly all actives have a fitted effect of over 60% in size
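TGR 20 nM + NADPH 100 uM (dispensed conc.), cpd preinc 15 min RT; start with NADPH (500 uM addition) then DTNB (15 mM addition). Kinetic TNB absorbance, 405 nm filter. Four-parameter Hill fit across titration.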
AmpC no deterg = qHTS Inhibitors of AmpC Beta-Lactamase (assay without detergent); P00811; AmpC nitrocefin hydrolysis, absorbance 480 nm, 0.0001% Triton; Potency, µM (highest dose often 57.1 µM), usual class: inhibitors; actives 0.52% (n = 330,000); further: nearly all actives have a fitted effect of over 20% in size
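AmpC (5.3 nM in the dispensed reagent) in 20 mM phosphate pH 7.0 with 0.01% (detergent screen) or 0.0001% Triton X-100 was preincubated with compounds for 15 min at room temperature. Nitrocefin was then added from an 800 uM solution, and hydrolysis was followed at 480 nm.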
Of the large screens only hits and unclear results are named; the others gave an inactive call. A selection: hits, their analogues and other compounds. The true share with any hit is near 4.1%. Unless noted, the call rests on the fitted dose curve; in most records, active means well fitted curve in the direction sought with a large enough effect; inconclusive means small, poorly fitted or top-dose-only effect, or another doubt; inactive means no such curve, though single readings can be large; an effect the other way counts as inactive or inconclusive.

CCc1nc2ccccc2c(C(=O)Nc2ccc(F)cc2)c1C	none
CC(C)=CCc1c2c(c3occ(-c4ccc(O)c(O)c4)c(=O)c3c1O)C=CC(C)(C)O2	FMDV inh inconclusive (no result: AmpC detergent, Sm TGR inh, AmpC no deterg)
COc1ccc(Nc2nc(-c3ccccc3)nc3ccccc23)cc1	none
CCN(CC)S(=O)(=O)c1ccc(NC2c3ccccc3C(=O)N2Cc2ccco2)cc1 (centres undefined)	Sm TGR inh 22µM
CCS(=O)(=O)Nc1cccc(C2=NN(S(=O)(=O)c3ccccc3)C(c3ccco3)C2)c1 (centres undefined)	Sm TGR inh 28µM
COC(=O)c1cc(NC(=O)CN(c2ccccc2)S(=O)(=O)N(C)C)ccc1Cl	none (no result: AMA1-RON2 inh, AmpC no deterg)
Cc1c(C(=O)NCc2ccc(F)cc2)sc2nc3n(c(=O)c12)CCC3	none (no result: AMA1-RON2 inh, AmpC no deterg)
OCCCc1nc2n(n1)C(c1cccs1)C=C(c1ccccc1)N2 (centres undefined)	Sm TGR inh inconclusive (no result: AMA1-RON2 inh, FMDV inh)
Cn1c2ccccc2c(=O)c2c(=O)n(Cc3ccco3)c(-c3ccc(Cl)cc3Cl)nc21	Sm TGR inh 14µM (no result: AMA1-RON2 inh, FMDV inh)
COc1ccc(C2(CNC(C)=O)CCCC2)cc1OC	none
COc1cc(C(=O)CCN2CCC(c3ccccc3)C2)cc(OC)c1OC (centres undefined)	Sm TGR inh 0.28µM
COC(=O)[C@@]1(Cc2ccc(F)cc2)[C@H]2C(CC(=O)C(=O)N3CCCC3)C(=O)C[C@H]2CN1C(=O)c1ccccc1 (some centres undefined)	FMDV inh inconclusive (no result: AmpC detergent, Sm TGR inh, AmpC no deterg)
Cc1nc([N+](=O)[O-])c(Sc2nc3ccc([N+](=O)[O-])cc3[nH]2)n1Cc1ccccc1	FMDV inh inconclusive, Sm TGR inh 14µM
O=C(/C=C/c1ccco1)NCC1(c2ccccc2)CCCC1	Sm TGR inh 7.9µM
COc1ccc(Cn2c(-c3ccc(OC)cc3)nc3c(c(=O)c4ccccc4n3C)c2=O)cc1	none (no result: AMA1-RON2 inh, FMDV inh)
O=C(c1ccccc1-n1cccn1)N1CCOc2c(cc(-c3ncc(C(F)(F)F)cc3Cl)cc2OCC2CCCO2)C1 (centres undefined)	none (no result: AMA1-RON2 inh, AmpC detergent, Sm TGR inh, AmpC no deterg)
CS(=O)(=O)c1ccc(S(=O)CC(=O)Oc2ccc(Cl)cc2)c([N+](=O)[O-])c1 (centres undefined)	FMDV inh 35µM, Sm TGR inh 1.6µM
Cc1c(Cl)cccc1NC(=O)Cn1c(CCC(=O)O)ccc1-c1cccs1	none (no result: AMA1-RON2 inh, AmpC no deterg)
COc1ccc2c(c1)CC/C(=C\c1ccc(C)o1)C2=O	AMA1-RON2 inh inconclusive, Sm TGR inh 22µM
CC(=O)c1cccc(NC2c3ccccc3C(=O)N2Cc2ccco2)c1 (centres undefined)	FMDV inh inconclusive, Sm TGR inh inconclusive
CCCC(=O)NCC1(N(C)C)CCCCC1	none (no result: AMA1-RON2 inh, AmpC no deterg)
N#CCCn1c(=O)cnc2cnc(N3CCNCC3)nc21	none (no result: AMA1-RON2 inh, AmpC detergent, Sm TGR inh, AmpC no deterg)
Cc1ccccc1Cn1c2ccccc2c2cnn(CC(=O)NCCCc3ccccc3)c(=O)c21	none (no result: AMA1-RON2 inh, AmpC no deterg)
COc1ccc(OC)c(NC(=O)COC(=O)c2c3c(nc4ccccc24)CCCC3)c1	FMDV inh inconclusive
Cc1ccc2nsnc2c1S(=O)(=O)Nc1cccc2nsnc12	Sm TGR inh 45µM
COC(=O)Cn1c(C)nc([N+](=O)[O-])c1Br	Sm TGR inh 6.3µM
Cc1nnc(SCC(=O)N2N=C(c3ccc(Cl)cc3)CC2c2ccco2)[nH]c1=O (centres undefined)	Sm TGR inh 13µM
COC1CC(C)C(OC)c2cc(O)cc(c2O)NC(=O)C(C)=CC=CC(C)C(OC(N)=O)C(C)=CC(C)C1OC (centres undefined)	FMDV inh 126µM (no result: AmpC detergent, Sm TGR inh, AmpC no deterg)
O=C(CCS(=O)(=O)Cc1ccccc1)N1CCN(c2ccc([N+](=O)[O-])cc2)CC1	FMDV inh inconclusive, AmpC detergent inconclusive, Sm TGR inh 25µM
COc1ccc(NC(=O)COC(=O)c2c3c(nc4ccccc24)CCCC3)cc1	FMDV inh 22µM, AmpC detergent inconclusive
COc1cc(=O)n2c(c1C(=O)NCc1ccco1)CCN(C(=O)c1c(F)ccc(F)c1F)CC2	none (no result: AMA1-RON2 inh, AmpC detergent, Sm TGR inh, AmpC no deterg)
CN(C)c1ccc(-n2cccc2)cc1	AMA1-RON2 inh 20µM
CC(C)=CCc1c2c(c3occ(-c4ccc(O)cc4)c(=O)c3c1O)C=CC(C)(C)O2	FMDV inh inconclusive, AmpC no deterg 16µM
COc1ccc(C=C2Cc3ccccc3C2=O)cc1	none (no result: AmpC detergent, Sm TGR inh, AmpC no deterg)
COC(=O)[C@@]1(Cc2ccc(OC)cc2)[C@@H]2C(=CC(=O)[C@H]2CC(=O)C(=O)N2CCCC2)CN1C(=O)c1ccccc1	FMDV inh 16µM, Sm TGR inh inconclusive
